# In PubChem BioAssay (NCATS):
# Inconclusive results are not listed. Values without a mark were called inactive. Calls of active or inactive are those of the source. Calls come from the whole dose curve; as a rule, active = well fitted curve in the direction sought with a large enough effect; inconclusive = small, poorly fitted or top-dose-only effect, or another doubt; inactive = no such curve, though single readings can be large; an effect the other way counts as inactive or inconclusive.
# Columns and labels:
# [1] = test system: Zika virus NS2B-NS3 protease (linked construct); assay: Primary screen NINDS Rhodamine qHTS for Zika virus inhibitors (AID 1347160); note: nearly all actives have a fitted effect of over 55% in size; note: potency is the fitted concentration of half-maximal effect
# Method in brief: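 Purified NS2B-NS3 protease with the NS2B hydrophilic domain joined by a flexible linker (25 nM) in 10 mM Tris-HCl pH 8.0, 0.01% Tween 20, preincubated 15 min at RT with compound; Rhodamine110 peptide substrate 1.5 µM; fluorescence change over 15 min; 4-parameter Hill fit.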
# [2] = qHTS for Antimalaria activity screened against the NCATS CANVASS Library (AID 1347380); note: nearly all actives have a fitted effect of over 40% in size; note: potency is the fitted concentration of half-maximal effect
# Method in brief: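 Red blood cells infected with P. falciparum Dd2 (2.5% hematocrit final, 0.3% parasitemia) were exposed to compounds in an 11-point qHTS series for 72 hr at 37C under 5% O2 and 5% CO2. Lysis buffer with SYBR Green was then added for 18 hr, and fluorescence was read at 485/535 nm.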
# [3] = qHTS for activators of Nrf2/ARE signaling pathway screened against the NCATS CANVASS Library (AID 1347391); note: nearly all actives have a fitted effect of over 60% in size; note: potency is the fitted concentration of half-maximal effect
# Method in brief: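 ARE-bla HepG2 beta-lactamase reporter cells exposed to compounds for 16 h at 37C; CCF4 substrate 2 h, fluorescence at ex 405 nm, em 460/530 nm. Viability by CellTiter-Glo luminescence.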
# [4] = Vero-766 cells viability qHTS against the NCATS CANVASS Library: Counterscreen for Zika virus inhibition assay (AID 1347394); note: nearly all actives have a fitted effect of over 60% in size; note: potency is the fitted concentration of half-maximal effect
# Method in brief: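 Vero 766 cells (1000/well), without Zika virus, were exposed to compounds for 72 h at 37C. Viability was measured by CellTiter Glo luminescence. Media-only wells served as 100% inhibition.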
# [5] = Viability qHTS for inhibitors of the SERCaMP assay screened against the NCATS CANVASS Library (AID 1347400); note: nearly all actives have a fitted effect of over 70% in size; note: potency is the fitted concentration of half-maximal effect; for activity change, negative = cytotoxicity: series mostly up to about 92 µM; % is set by controls: 0 for no effect and ±100 for the full control effect
# Method in brief: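 SH-SY5Y-GLuc SERCaMP MJH297-derived cells, 1000/well, plated 4 h, then exposed to compounds in an 11-point qHTS series for 48 h at 37C. Viability read as CellTiter-Glo luminescence.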
# [6] = OV-SAHO Cancer Cell Toxicity qHTS against the NCATS CANVASS Library (AID 1347348); note: nearly all actives have a fitted effect of over 55% in size; note: potency is the fitted concentration of half-maximal effect; for activity change, negative = cytotoxicity: series mostly up to about 38 µM; % is set by controls: 0 for no effect and ±100 for the full control effect
# Method in brief: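 Cells were seeded at 1000 per well, allowed 4 h at 37 degrees C/5% CO2, then pin-treated with an 11-point compound series. After 72 h, viability was read as CellTiter-Glo luminescence following 15min at room temperature.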
# [7] = A2780 Cisplatin Sensitive Ovarian Cancer Cell Toxicity qHTS against the NCATS CANVASS Library (AID 1347353); note: nearly all actives have a fitted effect of over 60% in size; note: potency is the fitted concentration of half-maximal effect; for activity change, negative = cytotoxicity: series mostly up to about 46 µM; % is set by controls: 0 for no effect and ±100 for the full control effect
# Method in brief: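 A2780 cells, 750/well, settled 4 h at 37 °C, then treated with an 11-point compound series for 72 h. Viability was read as ATPLite luminescence after 10 min at room temperature, with bortezomib as control.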
# [8] = qHTS assay for small molecule disruptors of mitochondrial membrane potential screened against the NCATS CANVASS Library (AID 1347389); note: nearly all actives have a fitted effect of over 60% in size; note: potency is the fitted concentration of half-maximal effect; for activity change, negative = depolarization: series mostly up to about 46 µM; % is set by controls: 0 for no effect and ±100 for the full control effect
# Method in brief: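 HepG2 cells (2,000/well) plated overnight, then exposed to compounds in 11-point qHTS series for 1 h at 37C before 30 min Mito-MPS dye; depolarization read as fall in red aggregate (590 nm) to green monomer (535 nm) fluorescence.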
# [9] = qHTS for Activators of p53 Stress Response Pathway screened against the NCATS CANVASS Library (AID 1347388); note: 0% is about no effect
# Method in brief: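 Beta-lactamase reporter driven by p53 response elements in HCT-116 cells, read as the 460 nm/530 nm emission ratio after CCF4 loading, following 16 h of exposure to an 11-point series. Cell viability was measured in the same wells by CellTiter-Glo luminescence.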
smiles,measurement,setting,value
C[C@]12CC[C@]3(C1)[C@H](CC2=O)C[C@@H](OC(=O)c1ccccc1)[C@H]1[C@](C)(C(=O)O)CCC[C@@]13C,Potency,[1],19.6 µM (active)
same,Potency,[2],0.0133 µM (active)
same,Potency,[3],3.71 µM (active)
C/C=C(/C)c1c(Cl)c(OC)c(C)c2c1Oc1c(Cl)c(O)c(Cl)c(C)c1C(=O)O2,Potency,[1],1.39 µM (active)
same,Potency,[2],inactive
same,Potency,[3],inactive
same,Potency,[4],3.71 µM (active)
same,Potency,[5],inactive
COc1cc(C2OCC3C(c4ccc(O)c(OC)c4)OCC23)ccc1O (stereo not drawn),Potency,[1],inactive
same,"activity change, negative = cytotoxicity",[6],-15.1% [at 7.64 µM]
same,outcome,[7],inactive [at 9.19 µM]
same,"activity change, negative = depolarization",[8],2.39% [at 9.19 µM]
same,"activity change, negative = cytotoxicity",[5],-10.2% [at 18.4 µM]
C[C@H]1C=C[C@H]2CCCC[C@@H]2[C@H]1C(=O)[C@H]1CC2=C(C(=O)O)CCN2C1=O,Potency,[1],11 µM (active)
same,Potency,[2],inactive
same,Potency,[9],inactive
same,Potency,[8],inactive
same,Potency,[3],16.6 µM (active)
C=CC(CCCCC)C1C(=O)NC(=O)C1C(=O)C1C2C(C)CC(C(=O)O)CC2CC1(O)C(=O)/C=C/C (stereo not drawn),Potency,[1],6.21 µM (active)
same,Potency,[6],inactive
same,Potency,[3],2.09 µM (active)
same,Potency,[5],inactive
CO[C@H]1[C@@H](OC(=O)/C(C)=C\[C@@H]2O[C@@H]2[C@H]2O[C@H]2C)[C@H](O)[C@H](OCC23C[C@@H]4[C@H](C)CC[C@H]4C4(C=O)CC2C=C(C(C)C)C34C(=O)O)O[C@@H]1C (stereo partly drawn),Potency,[1],22 µM (active)
same,Potency,[6],inactive
same,Potency,[9],inactive
same,Potency,[3],16.6 µM (active)
same,Potency,[5],inactive
CC(C)C[C@@H]1c2c(O)c(C=O)c(O)c(C=O)c2O[C@]2(C)C=C[C@@H](C(C)C)C[C@H]12,Potency,[1],13.9 µM (active)
same,Potency,[7],inactive
same,Potency,[8],inactive
same,Potency,[4],inactive
same,Potency,[5],inactive
COc1ccc2[nH]c3c(c2c1)CCN1C[C@H]2C[C@@H](OC(=O)c4cc(OC)c(OC)c(OC)c4)[C@H](OC)[C@@H](OC)[C@H]2C[C@H]31,Potency,[1],inactive
same,Potency,[2],7.47 µM (active)
same,Potency,[9],inactive
same,Potency,[3],inactive
C=C(C)CC[C@H](Cc1c(O)cc(O)c2c1O[C@H](c1ccc(O)cc1)CC2=O)C(=C)C,Potency,[1],15.6 µM (active)
same,Potency,[7],23.5 µM (active)
same,Potency,[2],inactive
same,Potency,[9],inactive
same,Potency,[4],18.6 µM (active)
same,Potency,[5],inactive
C=CC(CCCCC)C1C(=O)NC(=O)C1C(=O)C1C(/C=C/C)C=CC2CC(C(=O)O)CC(C)C21 (stereo not drawn),Potency,[1],3.92 µM (active)
same,Potency,[5],inactive
O=c1cc(-c2ccc(O)c(O)c2)oc2cc(O[C@@H]3O[C@H](CO)[C@@H](O)[C@H](O)[C@H]3O)cc(O)c12,Potency,[1],17.5 µM (active)
same,Potency,[6],16.7 µM (active)
same,Potency,[2],0.236 µM (active)
same,Potency,[3],inactive
same,Potency,[5],inactive
CC(=O)Oc1cc2c(c(OC(C)=O)c1C1CCc3cc(Cl)c(Cl)n31)C(=O)n1c-2cc(Cl)c1Cl (stereo not drawn),Potency,[1],3.92 µM (active)
same,Potency,[6],7.47 µM (active)
same,Potency,[7],11.8 µM (active)
same,Potency,[4],9.33 µM (active)
same,Potency,[5],42.8 µM (active)
C[n+]1cc2cc(C(N)=O)[nH]c3c(=N)c(Cl)c(N)c1c23,Potency,[1],44 µM (active)
same,Potency,[6],inactive
same,Potency,[2],inactive
same,Potency,[9],inactive
same,Potency,[4],inactive
CC[C@H]1[C@H](C)[C@H](c2cc(OC)c(OC)cc2OC)[C@@H](C)[C@H](c2cc(OC)c(OC)cc2OC)[C@@]12C=C(OC)C(=O)C=C2OC,Potency,[1],27.7 µM (active)
same,Potency,[2],1.88 µM (active)
same,Potency,[4],inactive
CN1CC[C@]2(c3cccc4c3N[C@H]3N(C)CC[C@@]43[C@]34CCN(C)[C@H]3Nc3ccccc34)c3ccccc3N[C@H]12,Potency,[1],inactive
same,Potency,[6],16.7 µM (active)
same,Potency,[2],0.0375 µM (active)
same,Potency,[9],inactive
same,Potency,[5],15.2 µM (active)
C/C(=C\CC[C@@H](C)[C@H]1CC[C@]2(C)C3=CCC4C(C)(C)[C@@H](O)C[C@@H](O)[C@]4(C)C3[C@H](O)C[C@@]12C)CO (stereo partly drawn),Potency,[1],19.6 µM (active)
same,Potency,[9],inactive
same,Potency,[8],inactive
same,Potency,[4],33.1 µM (active)
C/C=C/C1C=CC2CC(C)CC(C)C2C1C(=O)CC(=O)NC(CO)C/C=C/CCCCC (stereo not drawn),Potency,[1],11 µM (active)
same,Potency,[2],inactive
same,Potency,[9],inactive
same,Potency,[5],inactive
C/C=C(/C)c1c(Cl)c(O)c(C)c2c1Oc1c(Cl)c(O)c(Cl)c(C)c1C(=O)O2,Potency,[1],1.96 µM (active)
same,Potency,[6],inactive
same,Potency,[2],inactive
same,Potency,[8],8.31 µM (active)
same,Potency,[4],7.41 µM (active)
same,Potency,[5],inactive
COc1cc(O)c(C(=O)[C@@H]2[C@H](CC=C(C)C)C(C)=CC[C@H]2c2ccccc2)c(O)c1,Potency,[1],15.6 µM (active)
same,Potency,[6],23.6 µM (active)
same,Potency,[2],6.66 µM (active)
same,Potency,[8],4.67 µM (active)
C=C1CC[C@@H](O[C@H]2C[C@@](O)([C@H](C)NC(=O)c3[nH]c(C)c(Cl)c3Cl)[C@H](O)[C@@H](C)O2)[C@@H]2C=C[C@H](C)C(/C(O)=C3/C(=O)[C@H](C(C)C)N([C@@H]4O[C@H](C)[C@H](OC(N)=O)[C@H](OC(C)=O)[C@@H]4OC)C3=O)[C@@H]12 (stereo partly drawn),Potency,[1],15.6 µM (active)
same,Potency,[8],16.6 µM (active)
C/C=C(/C)c1cc(O)c(C)c2c1Oc1cc(O)cc(C)c1C(=O)O2,Potency,[1],24.7 µM (active)
same,Potency,[6],inactive
same,Potency,[2],inactive
same,Potency,[8],10.5 µM (active)
same,Potency,[5],inactive
CCC(=O)CCCCC[C@@H]1NC(=O)[C@H]2CCCCN2C(=O)[C@H](C(C)C)NC(=O)[C@H](Cc2cn(OC)c3ccccc23)NC1=O,Potency,[1],13.9 µM (active)
same,Potency,[7],5.26 µM (active)
same,Potency,[2],0.747 µM (active)
same,Potency,[8],inactive
same,Potency,[4],5.88 µM (active)
same,Potency,[5],15.2 µM (active)
